# TDP1 block: qHTS Assay for Inhibitors of Tyrosyl-DNA Phosphodiesterase (TDP1); Tyrosyl-DNA phosphodiesterase 1 (Homo sapiens), Q9NUW8; recombinant TDP1, AlphaScreen DNA substrate cleavage; Potency, µM (highest dose often 130 µM), for inactives: at the highest dose activity change, negative = inhibition, most hits filed as inhibitors; hit rate 0.28% among 350,000; AID 485290, 2010; also: potency is read from the fitted curve at half-maximal effect; % is scaled to controls: 0 for no effect and ±100 for the full control effect; nearly all actives have a fitted effect of over 40% in size
# Target sequence (Q9NUW8 whole entry, looked up): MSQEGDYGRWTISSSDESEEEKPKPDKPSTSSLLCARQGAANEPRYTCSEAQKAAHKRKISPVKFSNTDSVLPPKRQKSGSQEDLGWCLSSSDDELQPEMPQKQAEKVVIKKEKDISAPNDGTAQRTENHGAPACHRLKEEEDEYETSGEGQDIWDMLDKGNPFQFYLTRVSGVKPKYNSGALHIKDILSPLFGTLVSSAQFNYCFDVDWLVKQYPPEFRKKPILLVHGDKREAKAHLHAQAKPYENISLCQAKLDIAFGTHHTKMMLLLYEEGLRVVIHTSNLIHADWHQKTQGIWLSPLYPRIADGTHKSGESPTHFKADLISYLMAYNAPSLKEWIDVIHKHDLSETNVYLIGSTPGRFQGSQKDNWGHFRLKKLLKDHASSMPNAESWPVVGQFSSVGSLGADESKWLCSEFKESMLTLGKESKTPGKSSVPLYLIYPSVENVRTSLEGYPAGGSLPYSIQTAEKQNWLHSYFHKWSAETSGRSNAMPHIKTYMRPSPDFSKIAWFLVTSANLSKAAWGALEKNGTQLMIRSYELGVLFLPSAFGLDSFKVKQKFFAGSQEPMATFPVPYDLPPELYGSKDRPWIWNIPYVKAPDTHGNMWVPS
#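 Recombinant human Tdp1 (E. coli-expressed, 1 nM final) preincubated with compounds 15 min at room temperature, then 5'-biotin/3'-phosphotyrosine-FITC DNA substrate (15 nM final) added for 5 min. AlphaScreen beads (10 ug/ml final) added 10 min; cleavage lowers signal.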
# miR-21 act: qHTS Assay for Modulators of miRNAs and/orActivators of miR-21; HeLa miR-21 FLuc reporter, luciferase, 48 h; Potency, µM (highest dose often 38.3 µM), for the others: at the highest dose activity change, positive = activation, actives largely listed as activators; 340,000 tested, under 10 active;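 also: % of control where 0% means no effect; miR-21 action dims this reporter so a rising signal means less miR-21 action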
#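 Luminescence from a firefly luciferase reporter carrying a miR-21 binding site downstream, stably expressed under a CMV promoter in HeLa cells that make miR-21 endogenously, reports miRNA modulation after 48 h compound exposure up to approximately 40uM final.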
# TDP1 cell CPT: qHTS for Inhibitors of human tyrosyl-DNA phosphodiesterase 1 (TDP1): qHTS in cells in presence of CPT; chicken DT40 Tdp1-/-;hTDP1 cells + 20 nM CPT, ATP luminescence, 48 h; Potency, µM (doses to about 46.2 µM), for the others: top-dose activity change, negative = growth inhibition, actives largely listed as inhibitors; hit rate 12% among 420,000; AID 686979, 2013; also: potency is read from the fitted curve at half-maximal effect; % is scaled to controls: 0 for no effect and ±100 for the full control effect; nearly all actives have a fitted effect of over 55% in size
#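 Chicken DT40 Tdp1-/- cells stably complemented with human TDP1 were seeded at 400 cells/well in medium containing 20 nM camptothecin, exposed to pin-transferred compounds, and grown at 37 °C for at least 48 hr. Viability was read as ATP luminescence.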
# DT40 TDP1 no CPT: qHTS for Inhibitors of human tyrosyl-DNA phosphodiesterase 1 (TDP1): qHTS in cells in absence of CPT | DT40 Tdp1-/- hTDP1 cells, no CPT, ATP luminescence, 48 h | Potency, µM (titrated, usually from 46.2 µM), inactives show at the top dose activity change, negative = growth inhibition, most hits filed as inhibitors | hit rate 15% among 420,000; also: potency is read from the fitted curve at half-maximal effect; % is scaled to controls: 0 for no effect and ±100 for the full control effect; nearly all actives have a fitted effect of over 55% in size
#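 Seeded 400 DT40-hTDP1 cells/well (vehicle DMSO, no 20 nM CPT); pinned compounds; ≥48 hr at 37 °C; CellTiter-Glo luminescence as viability measure.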
# uPA surface inh: qHTS for Inhibitors of Cell Surface uPA Generation | hit rate 0.31% among 330,000 | Potency, µM (doses to about 38.3 µM), inactives show top-dose activity change, negative = inhibition, actives largely listed as inhibitors | AID 540303, 2011 | cell surface uPA generation assay, qHTS; active = well fitted inhibition curve with a large enough effect; inconclusive = small, poorly fitted or top-dose-only effect; inactive = no such curve, though single readings can be large or run the other way; tested in mouse RAW 264.7 cells; also: potency is read from the fitted curve at half-maximal effect; % is scaled to controls: 0 for no effect and ±100 for the full control effect; nearly all actives have a fitted effect of over 55% in size
# * = called active by the depositor; ? = inconclusive; nt = no result shown; [ ] = remark or other dose. An excerpt weighted towards active compounds, which were near 16% of everything screened. Unless noted, calls follow the shape of the dose curve; as a rule, active = well fitted curve in the direction sought with a large enough effect; inconclusive = small, poorly fitted or top-dose-only effect, or another doubt; inactive = no such curve, though single readings can be large; an effect the other way counts as inactive or inconclusive.
SMILES,TDP1 block,miR-21 act,TDP1 cell CPT,DT40 TDP1 no CPT,uPA surface inh
COc1ccc(CCNC(=O)COC(=O)c2ccc(F)c(S(=O)(=O)N3CCOCC3)c2)cc1,1%,nt,-3%,14%,-4%
O=C(O)Cn1c(COc2ccc(Cl)cc2)nc2ccccc21,3%,1%,-4%,-1%,-19%
CNC(=S)NN=C(C)CCCC(C)=NNC(=S)NC,nt,nt,0.16µM*,0.021µM*,2%
CCOc1ccccc1NC(=S)/C(=C(\[O-])c1ccc2c(c1)OCCO2)[n+]1ccc(CC)cc1,3%,-4%,21µM*,nt,7%
CCN(C(=O)CN(C)Cc1cccc(Cl)c1Cl)c1c(N)n(Cc2ccccc2)c(=O)[nH]c1=O,0%,-1%,?,?,0%
CCCCNC(=O)CS(=O)Cc1nc(-c2cccc(Cl)c2)oc1C (stereo not drawn),7%,-4%,?,?,-14%
CN1C(=O)c2ccccc2Sc2ccc(NC(=O)c3ccc(C#N)cc3)cc21,7%,?,?,?,nt
COc1ccc(C(=O)c2c(C)oc3ccc(O)c(CN4CCOCC4)c23)cc1,11%,18%,?,18µM*,1%
COc1nc(OC)nc(N2CCC(C(=O)NCc3ccco3)CC2)n1,2%,-3%,-25%,-1%,nt
Cc1sc2nc(CN(C(=O)NC3CCCCC3)C3CCCCC3)[nH]c(=O)c2c1C,-1%,-6%,18µM*,21µM*,7%
COc1ccc(CNc2cc(C)ccn2)c(O)c1,nt,-1%,8%,-4%,5%
CC1(C(=O)NS(=O)(=O)c2ccc(Br)cc2)CCN1C(=O)C/C=C/c1ccccc1 (stereo not drawn),nt,nt,2%,-5%,nt
O=C(CSCc1c(Cl)cccc1Cl)Nc1ccccc1C(=O)N1CCOCC1,-4%,-2%,?,21µM*,2%
COc1ccc(-c2onc(C)c2C)cc1S(=O)(=O)Nc1cc(Cl)ccc1C,3%,27%,3.7µM*,3.7µM*,nt
COc1ccc(S(=O)(=O)Nc2ccc3c(c2)C(=O)N([C@H](C)CO)C[C@H](C)[C@@H](CN(C)C(=O)Nc2ccc(F)cc2)OCCCC[C@H](C)O3)cc1,nt,nt,?,23µM*,nt
O=S(=O)(Nc1cccc(C(F)(F)F)c1)c1ccc(NS(=O)(=O)c2ccc3c(c2)OCCO3)cc1,nt,-1%,-27%,1%,nt
Cc1ccc(CN(c2ccc(C(=O)Nc3cccnc3)cc2)S(C)(=O)=O)cc1,6%,6%,-16%,-20%,nt
O=C(O)c1ccc2oc(SCC(=O)N3CCCCC3)nc2c1,5%,-27%,13%,-5%,1%
Cc1c(C(=O)Nc2ccc3nc(N4CCOCC4)sc3c2)oc2ccccc12,0%,nt,26µM*,?,12%
Cc1ccc2nc(NC(=O)c3ccc(OCC4CCCO4)cc3)sc2c1 (stereo not drawn),3%,1%,13µM*,15µM*,2%
CC(=O)Nc1ccc(-c2ccnc3c2CC(C)(C(=O)NCC2CC2)O3)cc1 (stereo not drawn),nt,nt,-25%,?,nt
O=C(Nc1ccc(Cl)c(Cl)c1)Nc1cc(C(=O)N2CCOCC2)ccc1N1CCCCC1,nt,nt,?,?,2%
COc1cc(OC)nc(Nc2nc(C(N)Cc3ccc(Cl)cc3)cs2)n1 (stereo not drawn),nt,nt,23µM*,15µM*,nt
Cc1cc(C)c(Cn2c3ccccc3c3cnn(CC(=O)NCCCc4ccccc4)c(=O)c32)c(C)c1,3%,-1%,18µM*,21µM*,nt
CCC(CO)Oc1cc(NCc2ccc(OC)cc2)c2ncn(C(C)C)c2c1 (stereo not drawn),5%,nt,?,?,21%
SMILES,TDP1 block,miR-21 act,TDP1 cell CPT,DT40 TDP1 no CPT,uPA surface inh
Cc1ccc(N=Nc2ccc3ccccc3c2O)cc1,nt,-51%,?,?,-7%
O=C(CN1CCN(C(=O)c2ccco2)CC1)NCc1ccc(Cl)cc1,0%,-1%,-2%,3%,-2%
CC/C(=C/c1sc2ccccc2[n+]1CC)SC,3%,-9%,13µM*,12µM*,-2%
COc1ccccc1NC(=O)C(C)Sc1nnc2ccc3ccccc3n12 (stereo not drawn),-5%,0%,21µM*,?,nt
CCOC(=O)N1CCC(NC(=O)c2cc(C(=O)NC3CCN(Cc4ccccc4)CC3)ccc2CO)CC1,4%,1%,1.8µM*,-24%,-1%
C#CCNC(=O)C[C@@H]1C[C@@]2(C(=O)OCC)CCCC=C2N(CCC2=CCCCC2)C1=O,nt,nt,13µM*,15µM*,nt
COc1ccc(-c2cnc3c(NC=O)cc(-c4cc(OC)c(OC)c(OC)c4)cn23)cc1OC,nt,nt,6.5µM*,5.2µM*,nt
Cc1cc(N/N=C/c2cccc(Cl)c2)nc(NCc2ccccc2)n1,3%,-3%,8.2µM*,7.3µM*,-6%
COc1ccc(NC(=O)CN2CCC(NC(=O)c3ccc(OC)cc3)CC2)cc1,nt,0%,-25%,1%,-2%
COc1cc2ccccc2cc1C(=O)N/N=C/c1cccs1,nt,nt,2.3µM*,1.8µM*,nt
CCC(CO)Oc1cc(NCc2ccc(C(=O)O)cc2)c2ncn(C(C)C)c2c1 (stereo not drawn),2%,nt,-11%,0%,-11%
Cc1noc(C)c1CSc1nc2sc3c(c2c(=O)n1C)CCCC3,8%,-8%,12µM*,?,nt
COc1ccc(NS(=O)(=O)c2ccc3c(c2)CC(C)N3C(C)=O)c(OC)c1 (stereo not drawn),-1%,9%,18µM*,21µM*,nt
COc1ccc(NC(=O)c2c(-c3ccccc3)noc2C)c(OC)c1,7%,1%,-28%,-29%,-1%
Cc1cccc(C)c1NC(=O)c1nc(S(C)(=O)=O)ncc1N(Cc1ccc(C(C)(C)C)cc1)Cc1ccco1,5%,1%,?,?,nt
CC(C)CNC(=O)c1ccc(C2SCC(=O)N2Cc2ccccc2)cc1 (stereo not drawn),0%,-3%,?,16µM*,-4%
COc1ccc(C2C(Oc3ccccc3C)C(=O)N2Cc2ccc(F)cc2)cc1OC (stereo not drawn),0%,2%,?,?,0%
COc1ccc(C(=O)Oc2c(CN3CCOCC3)cc(Cl)c3cccnc23)cc1,5%,?,8.2µM*,5.8µM*,-3%
CSCCC(NC(=O)c1ccccc1Br)C(=O)N1CCC(C)CC1 (stereo not drawn),-4%,-2%,4%,-11%,-4%
COc1cc(CNCc2ccc(OC)c(OC)c2OC)cc(OC)c1,-8%,15%,18µM*,21µM*,nt
